A short description of assay [1]: NCI Yeast Anticancer Drug Screen. Data for the rad50 strain (AID 155).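 Note: 0% = growth of vehicle-only cultures of the same strain.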 Particulars: S. cerevisiae rad50 strain growth inhibition, stronger effect = higher value. Put shortly: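 A DNA repair-deficient yeast mutant serves as the test organism; compound-induced growth inhibition is calculated against vehicle-treated cells.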
Assay [2] can be described thus: NCI Yeast Anticancer Drug Screen. Data for the mec2-1 strain (AID 157). Particulars: S. cerevisiae mec2-1 strain, stronger effect = higher value. An outline of the steps:
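Yeast mec2-1 mutant treated with compound. Readout: growth inhibition vs vehicle controls.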

Assay [3] in a line: NCI Yeast Anticancer Drug Screen. Data for the sgs1 mgt1 strain (AID 161).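 Note: 0% = growth of cultures given vehicle only.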 Conditions: S. cerevisiae sgs1 mgt1 strain, stronger effect = higher value. Put shortly:
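Inhibition of yeast growth, normalised to vehicle-treated controls, is reported for a strain bearing genetic alterations in DNA damage repair.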

Assay [4] can be described thus: NCI Yeast Anticancer Drug Screen. Data for the cln2 rad14 strain (AID 165).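 Note: 0% = growth equal to vehicle treated cultures.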 Conditions: S. cerevisiae cln2 rad14 strain, stronger effect = higher value. An outline of the steps: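 cln2 rad14 yeast strain; compound exposure; growth inhibition read vs vehicle controls.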
Assay [5] in a line: NCI Yeast Anticancer Drug Screen. Data for the bub3 strain (AID 167). Particulars: S. cerevisiae bub3 mutant strain, stronger effect = higher value. An outline of the steps: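 Inhibition values come from growth of compound-treated mutant yeast normalised to vehicle-treated controls.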
Assay [6] in a line: NCI Yeast Anticancer Drug Screen. Data for the mlh1 rad18 strain (AID 175). Particulars: S. cerevisiae mlh1 rad18 strain growth inhibition, stronger effect = higher value. Put shortly:
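Yeast w/ defined DNA-repair lesions; compound exposure; growth vs vehicle controls → % inhibition.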

[7] abbreviates: at 5.0 µM (retest, dose inferred, filed as 0.5).
Setting [8] is: at 50.0 µM (retest, dose inferred, filed as 5.0).

This passage reports growth inhibition results from PubChem BioAssay (NCI).

Where “and” joins values, the source holds several entries; their conditions need not be identical. Equal values may be shown once. About 79,000 compounds went through this panel and 15% of them were active in at least one assay; those are over-represented in the sample as a whole. Unmarked numbers belong to inactive results. Calls of active or inactive are those of the source. Cut-off read from the data, not from the text of the source: active = growth inhibition above about 70%; inactive = the rest.

Consider `OC(c1nc2ccccc2[nH]1)C(O)C(O)C(O)c1nc2ccccc2[nH]1` (stereo unspecified), for which the growth inhibition is -2% in assay [1] (setting [7]); -28% in assay [1] (setting [8]); -8.95% and 19.2% in assay [1] (at 50.0 µM); -25% in assay [2] (setting [7]); -18% in assay [2] (setting [8]); -15.1% and 2.95% in assay [2] (at 50.0 µM). Moreover, the growth inhibition was -20% in assay [3] (setting [7]); 1% in assay [3] (setting [8]); -18.4% and 17.9% in assay [3] (at 50.0 µM); 0% in assay [4] (setting [7]); -3% in assay [4] (setting [8]); 2.25% and -6.8% in assay [4] (at 50.0 µM). The growth inhibition in assay [5] (setting [7]) is -15%; in assay [5] (setting [8]), -28%; in assay [5] (at 50.0 µM), -38.5% and 44.8%; in assay [6] (setting [7]), -22%; in assay [6] (setting [8]) it was -49%; in assay [6] (at 50.0 µM) it was 2.85% and 22%.

With `O=C(O)c1ccccc1C(=O)O`, the growth inhibition was -3% in assay [1] (setting [7]); 8% in assay [1] (setting [8]); -29.7% and 15.6% in assay [1] (at 50.0 µM); -3% in assay [2] (setting [7]); 4% in assay [2] (setting [8]); -14.8% and 5.1% in assay [2] (at 50.0 µM). Further, the growth inhibition in assay [3] (setting [7]) was 0%; in assay [3] (setting [8]), 7%; in assay [3] (at 50.0 µM), 4.95% and -23.6%; in assay [4] (setting [7]) it was 4%; in assay [4] (setting [8]), 7%; in assay [4] (at 50.0 µM) it was 21.1% and 54.1%. Further, the growth inhibition in assay [5] (setting [7]) is 2%; in assay [5] (setting [8]) it was -6%; in assay [5] (at 50.0 µM), -7.45% and -11.4%; in assay [6] (setting [7]), -2%; in assay [6] (setting [8]), 7%; in assay [6] (at 50.0 µM), -5.8% and 7%.

Consider `S=c1nc[nH]c2[nH]ccc12`, for which the growth inhibition in assay [1] (setting [7]) was -3%; in assay [1] (setting [8]) it was -4%; in assay [1] (at 50.0 µM), 10.1%; in assay [2] (setting [7]), 2%; in assay [2] (setting [8]) it was -3%; in assay [2] (at 50.0 µM), 0.6%. Moreover, the growth inhibition is 0% in assay [3] (setting [7]); -2% in assay [3] (setting [8]); -2.35% in assay [3] (at 50.0 µM); -2% in assay [4] (setting [7]); -7% in assay [4] (setting [8]); 48% in assay [4] (at 50.0 µM). In addition, the growth inhibition in assay [5] (setting [7]) is -1%; in assay [5] (setting [8]), -6%; in assay [5] (at 50.0 µM), -5.4%; in assay [6] (setting [7]) it was -1%; in assay [6] (setting [8]), 0%; in assay [6] (at 50.0 µM), 2.8%.

`CC(C)CC(Nc1c(O)ccc2ccccc12)C(=O)O` (stereo unspecified): the growth inhibition in assay [1] (setting [7]) was 24%; in assay [1] (setting [8]), 98% (active); in assay [1] (at 50.0 µM), 98.8% (active); in assay [2] (setting [7]), 0%; in assay [2] (setting [8]), 99% (active); in assay [2] (at 50.0 µM), 99.4% (active). Moreover, the growth inhibition in assay [3] (setting [7]) was 17%; in assay [3] (setting [8]), 99% (active); in assay [3] (at 50.0 µM), 99.3% (active); in assay [4] (setting [7]) it was 11%; in assay [4] (setting [8]), 99% (active); in assay [4] (at 50.0 µM) it was 72.7% (active). Moreover, the growth inhibition was 15% in assay [5] (setting [7]); 99% (active) in assay [5] (setting [8]); 95.2% (active) in assay [5] (at 50.0 µM); 45% in assay [6] (setting [7]); 99% (active) in assay [6] (setting [8]); 99.3% (active) in assay [6] (at 50.0 µM).

Take `Nc1nc(N)c2nc3c4ccccc4c4ccccc4c3nc2n1`: the growth inhibition in assay [1] (setting [7]) is 2%; in assay [1] (setting [8]), 35%; in assay [1] (at 50.0 µM) it was 56.5%; in assay [2] (setting [7]), 1%; in assay [2] (setting [8]), 30%; in assay [2] (at 50.0 µM) it was 38.5%. Besides, the growth inhibition was 0% in assay [3] (setting [7]); 32% in assay [3] (setting [8]); 21.7% in assay [3] (at 50.0 µM); 1% in assay [4] (setting [7]); 3% in assay [4] (setting [8]); 68.8% in assay [4] (at 50.0 µM). Besides, the growth inhibition in assay [5] (setting [7]) is 7%; in assay [5] (setting [8]), 38%; in assay [5] (at 50.0 µM), 74.5% (active); in assay [6] (setting [7]), 5%; in assay [6] (setting [8]), 44%; in assay [6] (at 50.0 µM), 69.5%.

On to `CCN(C(=O)C(Cl)Cl)C(Cc1ccccc1)c1ccccc1` (stereo unspecified), for which the growth inhibition in assay [1] (setting [7]) is -1%; in assay [1] (setting [8]), 58%; in assay [1] (at 50.0 µM), 91.5% (active); in assay [2] (setting [7]), -1%; in assay [2] (setting [8]) it was 61%; in assay [2] (at 50.0 µM), 96.3% (active). The growth inhibition in assay [3] (setting [7]) is -1%; in assay [3] (setting [8]), 80% (active); in assay [3] (at 50.0 µM), 93.8% (active); in assay [4] (setting [7]), -4%; in assay [4] (setting [8]), 74% (active); in assay [4] (at 50.0 µM) it was 86.8% (active). The growth inhibition in assay [5] (setting [7]) was 10%; in assay [5] (setting [8]), 61%; in assay [5] (at 50.0 µM), 86.8% (active); in assay [6] (setting [7]), 2%; in assay [6] (setting [8]), 72% (active); in assay [6] (at 50.0 µM), 86% (active).

For `Cc1cc2c(C(C)C)c(O)c(O)c(C=Nc3ccccc3S)c2c(O)c1-c1c(C)cc2c(C(C)C)c(O)c(O)c(C=Nc3ccccc3S)c2c1O`, the growth inhibition in assay [1] (setting [7]) is -3%; in assay [1] (setting [8]), 53%; in assay [1] (at 50.0 µM) it was 36.2%; in assay [2] (setting [7]) it was -12%; in assay [2] (setting [8]), 28%; in assay [2] (at 50.0 µM) it was 55%. Also, the growth inhibition in assay [3] (setting [7]) is -4%; in assay [3] (setting [8]), 4%; in assay [3] (at 50.0 µM), 57.3%; in assay [4] (setting [7]), -9%; in assay [4] (setting [8]) it was 16%; in assay [4] (at 50.0 µM) it was 44.6%. Moreover, the growth inhibition in assay [5] (setting [7]) is -8%; in assay [5] (setting [8]) it was 45%; in assay [5] (at 50.0 µM) it was 39.5%; in assay [6] (setting [7]), -5%; in assay [6] (setting [8]), 66%; in assay [6] (at 50.0 µM), 53.5%.
